uPA generation – blocks generation of uPA at the cell surface; AID 540303; Potency, µM (doses to about 38.3 µM), for inactives: top-dose activity change, negative = inhibition, actives largely listed as inhibitors; cell surface uPA generation assay, qHTS; 330,000 tested, 0.31% active; active means well fitted inhibition curve with a large enough effect; inconclusive means small, poorly fitted or top-dose-only effect; inactive means no such curve, though single readings can be large or run the other way; tested in mouse RAW 264.7 cells; further: potency means the concentration at half of the fitted maximal effect; on the % scale 0 is the no-effect control and ±100 the full control effect; nearly all actives have a fitted effect of over 55% in size
PTAP TSG101 blk – blocks PTAP/TSG101 interaction to inhibit HIV-1 budding; Q99816; Fluorescence polarization, FITC-PTAP peptide / Tsg101 binding; Potency, µM (top dose mostly 115 µM), for inactives: top-dose activity change, negative = inhibition, usual class: inhibitors; 340,000 tested, under 10 active; AID 493005; active means well fitted inhibition curve with a large enough effect in the main read-out, with a control signal flat, not every such curve was filed as active; inconclusive means small, poorly fitted or top-dose-only effect, or effect the other way, or a change in a side signal; inactive means no such curve, though single readings can be large or run the other way; further: potency means the concentration at half of the fitted maximal effect; % of control where 0% means no effect
Target sequence (Q99816 whole entry, looked up): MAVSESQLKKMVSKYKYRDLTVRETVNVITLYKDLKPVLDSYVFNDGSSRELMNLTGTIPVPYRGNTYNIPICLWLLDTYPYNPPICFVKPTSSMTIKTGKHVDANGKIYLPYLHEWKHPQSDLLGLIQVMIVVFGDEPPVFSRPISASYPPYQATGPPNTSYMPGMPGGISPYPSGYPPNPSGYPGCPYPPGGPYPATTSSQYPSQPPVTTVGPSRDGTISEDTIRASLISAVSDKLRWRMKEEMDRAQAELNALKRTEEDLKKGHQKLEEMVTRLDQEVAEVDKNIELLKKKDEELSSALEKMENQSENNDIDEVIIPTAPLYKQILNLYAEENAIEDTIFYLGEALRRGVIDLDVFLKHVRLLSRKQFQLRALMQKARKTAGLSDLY
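Fluorescence polarization binding of Tsg101 binding domain (10 uM final) to FITC-labeled PTAP peptide (50 nM final) in HEPES pH 7.5 buffer with NaCl, Tween 20, EDTA, TCEP. Compounds added before peptide; binding 20 min at RT.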
TSHR antag – blocks TSH signaling through the human TSH receptor | P16473 | TSHR-expressing cells, TSH-stimulated cAMP HTRF, 2 h; hits give low values | activity change, negative = inhibition, % at 11.5 µM | 330,000 tested, 0.2% active | AID 504810;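 active means activity change below a set negative limit, meaning inhibition stronger than a set level, cut at about -70% in these data; inconclusive means activity change between two set negative limits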; further: on the % scale 0 is the no-effect control and ±100 the full control effect
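Competitive HTRF cAMP read-out (cryptate anti-cAMP antibody, cAMP-d2; 30 min, room temperature) in freshly harvested TSHR cells. Compounds added before TSH at EC80 (4nM final), followed by 2 hours' incubation at 37 deg C.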
PLK1 PBD inh – PLK1 (human) polo-box domain binding inhibition | Plk1 PBD binding of FITC phosphopeptide, fluorescence polarization | P53350 | 360,000 tested, 2.8% active | Potency, µM, for inactives: max response, negative = inhibition, most hits filed as inhibitors; further: potency means the concentration at half of the fitted maximal effect; series mostly up to about 57 µM; on the % scale 0 is the no-effect control and ±100 the full control effect; nearly all actives have a fitted effect of over 65% in size
VDR inhibitor – blocks the human vitamin D receptor. P11473. VDR-SRC2-3 peptide fluorescence polarization, 2 h. Potency, µM, inactives show max response, negative = inhibition, usual class: inhibitors. 400,000 tested, 0.93% active. AID 504847; further: potency means the concentration at half of the fitted maximal effect; on the % scale 0 is the no-effect control and ±100 the full control effect
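Two reagent solutions held at 4 deg C in the dark were dispensed, compounds pinned at 23 nl, and the mixture incubated 2 h at room temperature. Read-out: fluorescence polarization of VDR–SRC2-3 peptide binding.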
Numbers without * were called inactive; ? = inconclusive; . = not tested or not shown. Only some compounds are listed: those with a hit (about 3.1% of all), similar ones and a draw of the others. Unless noted, the call rests on the fitted dose curve; in most records, active means well fitted curve in the direction sought with a large enough effect; inconclusive means small, poorly fitted or top-dose-only effect, or another doubt; inactive means no such curve, though single readings can be large; an effect the other way counts as inactive or inconclusive.

SMILES | uPA generation | PTAP TSG101 blk | TSHR antag | PLK1 PBD inh | VDR inhibitor
CCOC(=O)c1cc(C(=O)Nc2sc3c(c2C#N)CCCC3)nn1C | 3.9% | -6.7% | -44.3 | 21.2µM* | ?
COc1c(OC(C)=O)c(=O)n2c3ccccc3c3ccnc1c32 | 14.9% | -1.9% | -22.9 | 23.8µM* | -7.0%
CCOc1ccc(N(CC)C(=O)COc2cc(=O)n(C)c3ccccc23)cc1 | -8.2% | -2.3% | -0.5 | -5.8% | -5.5%
Cc1sc(NC(=S)NC(=O)c2ccccc2)c(C#N)c1C | -1.7% | 0.1% | . | 11.9µM* | -14.5%
O=S(=O)(c1ccc(Br)cc1)c1nc(-c2cccs2)oc1SCc1ccccc1F | . | . | . | . | -1.2%
CC(C)CC(=O)Nc1nnn(C)n1 | -6.0% | -2.2% | 6.5 | -0.5% | 0.8%
O=c1c2cn(Cc3ccc(F)cc3)c3ccccc3c-2nn1Cc1ccc(F)cc1 | 4.6% | -4.6% | 14.0 | -6.0% | -10.6%
C=Cc1ccc(Cn2c(C(=O)O)c(CNCc3ccc(F)cc3)c3ccc(C)cc32)cc1 | . | . | . | . | -0.5%
Cc1cccc(C)c1OCC(=O)NNC(=O)CCNC(=O)c1ccco1 | -0.2% | 0.2% | -4.4 | -3.4% | 0.4%
Cc1cccc(C(O)c2ncc(-c3ccc(C(F)(F)F)cc3)[nH]2)c1C (stereo not drawn) | . | . | . | 0.5% | .
c1ccc(CCc2cn(C[C@H]3CC[C@@H]([C@@H]4CC[C@H](Cn5cc(CCc6ccccc6)nn5)O4)O3)nn2)cc1 | -0.1% | -6.3% | -11.2 | 26.7µM* | ?
Cc1cc(C)c2nc(-c3ccccn3)cc(C(=O)Nc3ccc(S(=O)(=O)Nc4onc(C)c4C)cc3)c2c1 | -3.4% | -5.7% | -8.3 | 6.7µM* | -7.2%
O=C(O)c1ccc(N/N=C/c2ccc(-c3cc(Cl)ccc3Cl)o2)cc1 | 5.7% | -2.8% | -6.8 | 21.2µM* | ?
CCN(CC)c1ccc(/C=C/C(=O)c2cccnc2)cc1 | 5.1% | -9.3% | 7.7 | -12.2% | 11.6%
CCCOc1ccc(-c2nc(SCc3ccccc3)[nH]c(=O)c2C#N)cc1OC | -2.2% | -5.5% | -6.2 | 26.7µM* | -15.0%
CCCCCCN(C(=O)CCl)c1ccccc1 | 2.51µM* | -10.8% | -2.8 | -20.1% | ?
COc1ccc(CCNC(=O)C2CCN(S(=O)(=O)c3c(C)noc3/C=C/c3ccc(C)cc3)CC2)cc1OC | . | . | . | . | 6.3%
Cc1c(C(=O)N2CCCCC2)c(S(=O)(=O)NCc2ccccc2Cl)c(C)n1C | 3.0% | -1.0% | -1.8 | 26.7µM* | ?
COc1ccc(NC(=S)N(CCCN2CCC(C)CC2)Cc2cccs2)cc1Cl | -8.7% | 0.1% | -5.9 | 16.8µM* | -24.8%
CCN1/C(=C\C(=S)Nc2ccccc2)Sc2ccccc21 | -2.2% | -1.8% | 13.1 | 23.8µM* | ?
CCOC(=O)c1c(NC(=O)/C=C/C(=O)O)sc(C)c1-c1ccc(F)cc1 | . | 3.6% | -47.8 | -14.4% | 22.4µM*
COC(=O)c1cn(C(=O)c2ccc(C)cc2)c2ccccc12 | -17.1% | -0.3% | -35.0 | 18.9µM* | -13.4%
C[C@H](O)CO[C@H]1[C@H]2O[C@H]3[C@H](O)[C@@H](O)[C@@H](O[C@H]4[C@H](O)[C@@H](O)[C@@H](O[C@H]5[C@H](O)[C@@H](O)[C@@H](O[C@H]6[C@H](O)[C@@H](OC[C@H](C)O)[C@@H](O[C@H]7[C@H](O)[C@@H](OC[C@H](C)O)[C@@H](O[C@H]8[C@H](O)[C@@H](O)[C@@H](O[C@@H]([C@@H]1O)[C@@H](CO)O2)O[C@@H]8CO)O[C@@H]7CO)O[C@@H]6CO)O[C@@H]5CO)O[C@@H]4CO)O[C@@H]3CO | . | . | . | . | 7.4%
COc1ccc(Br)cc1S(=O)(=O)Nc1ncccc1C | 12.1% | -3.1% | 4.9 | 29.9µM* | -0.4%
Cc1ccc(C(=O)O)cc1-c1ccc(C=C2C(=O)c3ccccc3C2=O)o1 | 5.8% | 1.2% | 11.7 | ? | -11.0%
SMILES | uPA generation | PTAP TSG101 blk | TSHR antag | PLK1 PBD inh | VDR inhibitor
COc1cc(NC(=O)CC(c2cccs2)N2Cc3ccccc3C2=O)cc(OC)c1OC (stereo not drawn) | . | . | . | . | 4.8%
CCOC(=O)c1c(C)oc2c1c(C(c1cccnc1)N1CCCCC1)c(O)c1ccccc12 (stereo not drawn) | 13.8% | -2.5% | 6.5 | 11.9µM* | -16.8%
N=c1c(C(=O)NC2CCCC2)cc2c(=O)n3ccccc3nc2n1C1CCCCC1 | -6.6% | -6.1% | -5.2 | 0.2% | -11.3%
CCCCCCC1(C)NC(=S)N(c2ccccc2)N1 (stereo not drawn) | 6.2% | -3.6% | 1.8 | 18.9µM* | ?
CCc1c(C(C)S(=O)(=O)c2ccccc2)[nH]c(=O)n1CC (stereo not drawn) | -0.4% | -2.7% | 11.5 | 15µM* | -23.9%
COC(=O)N/N=C/c1ccc(-c2ccc(Cl)cc2Cl)o1 | -3.7% | -2.3% | -10.3 | -1.7% | 3.3%
COc1ccc(/C=C/C(=O)NCC(=O)N/N=C/c2cccs2)cc1 | -0.2% | -3.7% | -10.3 | 7.1% | 17.1%
Brc1cccc(OCCSc2ncccn2)c1 | 6.6% | -1.5% | 2.3 | 13.4µM* | -21.0%
COCCNC(=O)COC(=O)c1nsc(Cl)c1Cl | 5.6% | -7.0% | 5.1 | 26.7µM* | -4.8%
O=C(c1ccc(Br)cc1)N1CCN(CCc2ccncc2)CC1 | . | . | . | . | 4.4%
COc1ccc(NS(=O)(=O)c2ccc(NC(C)=O)cc2)c(OC)c1 | -3.6% | 0.8% | 4.2 | 23.8µM* | ?
CSc1nn(CC(=O)Nc2cc(C)ccc2C)c(N)c1S(=O)(=O)c1ccccc1 | . | . | . | . | -3.3%
COc1ccccc1-c1ccccc1C1=CC(=O)CC(C)(C)C1=O | . | . | . | 2.6% | .
CCCN(C(=O)NCc1noc2ccc(C)cc12)c1ccc(Cl)c(Cl)c1 | . | . | . | . | -2.8%
Cc1cccc2sc(=S)[nH]c12 | . | . | . | 21.2µM* | .
CC(C)(C)OC(=O)N1CCc2onc(-c3ccccc3[N+](=O)[O-])c2C1=O | . | . | . | 3.4% | .
Cc1nc(NCCc2ccccc2)sc1C(=O)N(C)C | 3.2% | -2.8% | 2.9 | 18.9µM* | -26.2%
Cc1ccc(S(=O)(=O)N2[C@@H](c3ccc(C(C)(C)C)cc3)C(C(=O)O)=CC[C@H]2c2cccs2)cc1 | -24.3% | -3.9% | -7.8 | 23.8µM* | -7.8%
COc1ccc(NC(=O)CCc2nnc3ccc(N4CCC5(CC4)OCCO5)nn23)cc1 | 3.7% | -0.7% | 16.1 | -17.5% | -18.8%
CCOC(=O)c1sc(N2C(=O)c3oc4ccc(F)cc4c(=O)c3C2c2ccc(O)cc2)nc1C (stereo not drawn) | . | . | . | . | -6.5%
CSc1nc(-c2ccccc2)c(C#N)c(=O)[nH]1 | 0.7% | -5.6% | 0.6 | 26.7µM* | -23.8%

Screens (PubChem BioAssay)
